# Laboratory results from PubChem BioAssay (NCI).
# Compounds without any hit were thinned out: in the full panel of roughly 83,000, 20% have a hit.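 Negative percent growth values reflect cell death: -40 means 40% of the cells present at the start died, and -100 means all died.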 Values without a mark were called inactive. Activity calls are given as the source filed them. The calls were made as follows: active = growth percent below 10; inactive = the rest.
# Legend:
# Assay in all cases: NCI-60 one-dose screen, 48 h (100 = growth as untreated, 0 = no growth, -100 = all killed)
# Details in all cases: 10 µM
# NCI-H23 lung = tested on: NCI-H23 lung
# NCI-H226 lung = tested on: NCI-H226 lung
# HOP-62 NSCLC = tested on: HOP-62 NSCLC
# HOP-92 NSCLC = tested on: HOP-92 NSCLC
# A549/ATCC NSCLC = tested on: A549/ATCC NSCLC
# 786-0 renal = tested on: 786-0 renal
# COLO 205 colon = tested on: COLO 205 colon
# DU-145 prostate = tested on: DU-145 prostate
# K-562 leukemia = tested on: K-562 leukemia
# MDA-MB-231 breast = tested on: MDA-MB-231 breast
# RXF 393 renal = tested on: RXF 393 renal
# SF-268 CNS = tested on: SF-268 CNS
# SF-295 CNS = tested on: SF-295 CNS
# SF-539 CNS = tested on: SF-539 CNS
# UACC-257 melanoma = tested on: UACC-257 melanoma
# M14 melanoma = tested on: M14 melanoma
# NCI-H460 lung = tested on: NCI-H460 lung
# NCI-H522 lung = tested on: NCI-H522 lung
# MALME-3M melanoma = tested on: MALME-3M melanoma
Structure (SMILES),growth (NCI-H23 lung) [%],growth (NCI-H226 lung) [%],growth (HOP-62 NSCLC) [%],growth (HOP-92 NSCLC) [%],growth (A549/ATCC NSCLC) [%],growth (786-0 renal) [%],growth (COLO 205 colon),growth (DU-145 prostate) [%],growth (K-562 leukemia) [%],growth (MDA-MB-231 breast) [%],growth (RXF 393 renal),growth (SF-268 CNS) [%],growth (SF-295 CNS),growth (SF-539 CNS) [%],growth (UACC-257 melanoma) [%],growth (M14 melanoma) [%],growth (NCI-H460 lung) [%],growth (NCI-H522 lung),growth (MALME-3M melanoma) [%]
COc1cc(N)c2ncccc2c1SC,93.6,106,107,94.6,99.5,116,100%,104,122,95.1,121%,91.2,109%,114,98.3,104,–,–,–
CCN(CC)CCCOc1cccc2c1C(=O)c1cccc(OCCCN(CC)CC)c1C2=O,38.2,42.8,–,21.2,22.3,40.8,-12% (active),38.4,16.1,35.5,31.2%,44.3,45.2%,40.2,47.9,48.1,16.5,43.8%,39.9
CCOc1ccccc1/C=N\N=C(\N)N/N=C/c1ccccc1OCC,23.7,59.1,43.7,46.5,39.4,21.4,28.9%,46.1,16.3,52.5,-1.54% (active),47.2,23.4%,17.3,39.1,12.7,–,7.36% (active),–
COc1ccc(-c2nn(-c3cccc(Cl)c3)cc2-c2cc(-c3cccs3)[nH]c(=S)n2)cc1,15.7,58.9,–,94,39.7,38.4,52.4%,74.6,28.3,83.3,56.7%,61.6,8.31% (active),69.3,88.6,33.6,43.8,46.5%,31.1
CNC(=O)c1cn(C2CC2)c2cc(N3CCN(C(=O)c4cc(OC)c(OC)c(OC)c4)CC3)c(F)cc2c1=O,93.7,93,90.8,–,94.6,93.4,105%,104,104,98.2,112%,96.8,98%,98.9,–,109,–,90%,103
Nc1cc(-c2ccc(Cl)cc2)nn1-c1nc2ccccc2nc1Cc1ccccc1,81.5,84.3,88.8,–,78,89.5,109%,–,–,75.1,78.7%,–,–,99.5,101,89.6,–,85.7%,101
NC1=NC(c2ccc(Cl)cc2)C2=C(N1)/C(=C/c1ccc(Cl)cc1)CCC2 (stereo unspecified),61.1,109,140,–,66.7,90.4,92%,97.2,43.5,102,34.5%,83.2,67.5%,121,79.4,11,–,19.1%,97.7
COc1ccccc1-n1c(-c2sc(NC(C)=O)nc2C)n[nH]c1=S,101,106,–,105,104,106,116%,119,101,106,107%,94.9,83.2%,103,114,98.8,110,102%,104
O=C(Nc1cc([N+](=O)[O-])c2[nH]c(=O)c3ccccc3c2c1)C(F)(F)F,81.8,93.4,–,112,62,88.8,88.5%,97.1,84.6,88.6,76.7%,86.7,80.8%,93.6,93.4,107,38.4,77.2%,83.7
